The values below come from PubChem BioAssay (NCI).

This is part of a sample that, as a whole, favours compounds with a hit. Of some 83,000 tested, about 20% had one in any assay.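 Plates (96-well) were seeded with cells, treated with compound at one concentration, and incubated for 48 hours before percent growth was determined.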 A number with no mark means an inactive call. The source made the active and inactive calls. The calls were made as follows: active = growth percent below 10; inactive = the rest.

The assay concerns HL-60(TB) leukemia. In words: NCI-60 one-dose screen, 48 h (100 = growth as untreated, 0 = no growth, -100 = all killed). To be noted: 10 µM unless noted.
In the case of `C=C1C(=O)O[C@H]2[C@H]1CC/C(COC(=O)c1ccc(Cl)nc1)=C\CC[C@@]1(C)O[C@@H]21`, the growth is -55.1% (active). Consider `COCc1cnccc1NC1CCCCCC1`, for which the growth was 86.2%. Under `CC(C)(C)OC(=O)CC(S(=O)(=O)c1ccccc1)S(=O)(=O)c1ccccc1` stands 76.2%.

Take `O=C1/C(=C/c2ccc(Cl)cc2)CN(Cc2cn(CCNc3ccnc4cc(Cl)ccc34)nn2)C/C1=C\c1ccc(Cl)cc1`: the growth was -51.5% (active).

Regarding `COc1ccc(/C=C/C(=O)c2ccc(NC(=O)CSc3nnc(-c4ccc(OC)c(OC)c4)n3-c3ccccc3)cc2)cc1`, the growth was 54.8%. Take `COc1cc(-c2nc3ccc(C)cc3[nH]2)ccc1OCc1nnc(-c2ccc(CC(C)C)cc2)o1`: the growth was 110%. With `Cn1cc(C(=O)c2nc(-c3c[nH]c4ccc(Br)cc34)no2)c2cc(Br)ccc21` the figure was 82.9%. With `Nc1ccccc1-c1ccc(-c2ccc(Cl)cc2)c2c1[nH]c1ccccc12` the figure was 70.9%; with `O=C(CCCCCCN1CC(=O)N2[C@H](c3ccc(Cl)cc3)c3[nH]c4ccccc4c3C[C@@H]2C1=O)NO`, 1.54% (active); with `COc1cccc(-c2cc3c(O)cc(C#N)cc3[nH]2)c1`, 21.3%.

Take `O=C(NNC(=O)c1ccc(NC(=O)c2ccccn2)cc1)Nc1ccc2ccccc2c1`: the growth was 105%. With `C[C@H]1[C@H](C)CC[C@]2(CO)CC[C@]3(C)C(=CC[C@@H]4[C@@]5(C)Cc6c([nH]c7ccccc67)C(C)(C)[C@@H]5CC[C@]43C)[C@H]12` the figure was 81.7%. Regarding `N#CCNc1ccccc1N`, the growth is 95.2%. With `CCC1NC(=O)C(NC(=O)c2ncccc2O)C(C)OC(=O)C(c2ccccc2)NC(=O)C2CC(=O)CCN2C(=O)C(Cc2ccc(N(C)C)cc2)N(C)C(=O)C2CCCN2C1=O` (stereo not given) (tested in a mixture with another compound) the figure was 42.5%; with `COc1cc(NC(=O)Nc2cnc(Nc3ccc(N4CCOCC4)cc3)nc2Oc2ccc(F)cc2)cc(OC)c1`, 65.4%; with `CN1Cc2c(cc(CN3CCCCC3)n2C)C(c2ccc(Br)cc2)C1` (stereo not given), 83.8%. In the case of `Cc1ccc(Cl)cc1Nc1nc(C(F)(F)F)ccc1C(=O)N/N=C/c1c(Cl)cccc1Cl`, the growth was 17.3%. `COc1cc(Cc2cc(-c3ccccc3)nn(Cc3ccccc3)c2=O)cc(OC)c1OC`: the growth was 19.3%. Under `O=c1c2ccccc2n(CC(O)CN2CCCC2)c2c(Br)cccc12` (stereo not given) stands 82.3%; under `Cc1cc(C)c(O)c(CNCCCCCCNCc2cc(C)cc(C)c2O)c1`, -43% (active). With `CN1CCN(CC(=O)Nc2ccc(-c3nc4ccccc4s3)cc2)CC1` the figure was 96.4%; with `CC(C)C(C(=O)CCN(C)C)c1ccc(Cl)cc1` (stereo not given), 81.4%.

Regarding `O=c1[nH]cnc2nc[nH]c12`, the growth is 117%. Under `O=C(Nc1nc(-c2ccccc2)nc2c1sc(=S)n2-c1ccccc1)C(F)(F)F` stands 94.5%; under `COc1ccc(OC)c(Nc2nnc(-c3cc(OC)c(OC)c(OC)c3)o2)c1`, 95.5%; under `CC(=O)Nc1nc(C)c(C(=O)NNC(=O)Nc2ccccc2)s1`, 108%. With `Cc1nn(-c2ccccc2)c(/N=C/N(C)C)c1/C=C/C(=O)c1ccc(Cl)cc1` the figure was 76.3%; with `O=C(O)C(O)C(O)C(=O)O.[NH-]C1CCCCC1[NH-].[Pt+2]` (stereo not given), 104%. Take `COC(=O)c1c2c(c(C)[n+]([O-])c1C)C(=O)C=C(NCc1ccc(OC)cc1)C2=O`: the growth was -30.5% (active). With `COc1ccc(C2OCC(C)(C)CO2)cc1OC` the figure was 100%; with `O=c1cc2oc3cc(O)c(O)cc3c(-c3ccccc3O)c-2cc1O`, 103%; with `COc1ccc2c3c(c(OCCCN(C)C)nc2c1)-c1ccc(Cl)cc1C3=O`, 70.7%.

As for `N=C(N)c1ccc(-c2ccc(-c3ccc(Cl)c(Cl)c3)o2)nc1`, the growth was 15.1%.

As to `CCOc1nc(-c2ccccc2)cc2c(O)c(C(=O)N/N=C/c3ccc(N(C)C)cc3)[nH]c(=O)c12`, the growth is 111%. Under `CC(=NCc1ccccc1)c1ccc(O)cc1O` stands 102%; under `COC(=O)c1nc(N)nc(C(=O)OC)c1C(=O)c1cccc2ccccc12`, 107%. On to `COc1cc(Cc2cc(OC)c(O)c(OC)c2)cc(OC)c1O`, for which the growth was 44%. With `O=Cc1c(OCc2cnnn2CC(=O)Nc2ccc(Cl)cc2)ccc2ccccc12` the figure was 98.5%. With `Cc1ccc(F)cc1NC(=O)c1cc(Cl)ccc1Nc1ccccc1` the figure was 51.6%; with `COc1ccc(C2=NN(C(=O)c3ccc(S(C)(=O)=O)cc3)C(c3ccc(OC)c(OC)c3)C2)c(OC)c1` (stereo not given), 69%.
